Assay outcomes from PubChem BioAssay.
The list is not random: actives were taken first. Their share in the collection is about 1.4%.
TCR act: T cell receptor activation; AID 504894; Potency, µM (doses to about 9.22 µM), without a hit: at the top dose activation of IL-2 secretion, hits mostly activators; primary human leukocytes, anti-CD3, IL-2 HTRF, 48 h; 330,000 tested, under 10 active; also: % of control where 0% means no effect
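HTRF read-out of IL-2 secretion: europium cryptate donor excited at 320nm, d2 acceptor emission at 665nm. Cells were primary human leukocytes incubated 48 hr with compounds and a-CD3 beads, supplying TCR signal only.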
N370S GC mod: N370S glucocerebrosidase modulation, Gaucher chaperone candidate; N370S GC spleen homogenate, 4MU-glucoside fluorescence; Potency, µM (series often up to 59.4 µM), without a hit: at the highest dose activity change, negative = inhibition, usual class: inhibitors; 330,000 tested, 0.092% active;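 also: potency is read from the fitted curve at half-maximal effect; 0% = full enzyme activity and -100% = no enzyme basal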
p53 reactivator: restores transcriptional activity of mutant p53; H1299 p53-A138V BP100-luciferase reporter, luminescence, 24 h; Potency, µM (doses to about 92.2 µM), for inactives: at the top dose activity change, positive = activation, actives largely listed as activators; 320,000 tested, 0.063% active; also: potency is read from the fitted curve at half-maximal effect; % of control where 0% means no effect; nearly all actives have a fitted effect of over 45% in size
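p53-null H1299 cells stably carrying temperature-sensitive p53-A138V and a BP100-luciferase reporter were pinned with compounds (4-point, 1:5 series) and held 24 hrs at 37 deg C. Luminescence was read 10 min after detection reagent.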
TSHR antagonist: human thyrotropin receptor antagonism; P16473; TSHR-expressing cells, TSH-stimulated cAMP HTRF, 2 h; stronger effect = lower value; activity change, negative = inhibition, % at 11.5 µM; 330,000 tested, 0.2% active; AID 504810;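 active = activity change below a set negative limit, meaning inhibition stronger than a set level, cut at about -70% in these data; inconclusive = activity change between two set negative limits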; also: % is scaled to controls: 0 for no effect and ±100 for the full control effect
Target sequence (P16473 whole entry, looked up): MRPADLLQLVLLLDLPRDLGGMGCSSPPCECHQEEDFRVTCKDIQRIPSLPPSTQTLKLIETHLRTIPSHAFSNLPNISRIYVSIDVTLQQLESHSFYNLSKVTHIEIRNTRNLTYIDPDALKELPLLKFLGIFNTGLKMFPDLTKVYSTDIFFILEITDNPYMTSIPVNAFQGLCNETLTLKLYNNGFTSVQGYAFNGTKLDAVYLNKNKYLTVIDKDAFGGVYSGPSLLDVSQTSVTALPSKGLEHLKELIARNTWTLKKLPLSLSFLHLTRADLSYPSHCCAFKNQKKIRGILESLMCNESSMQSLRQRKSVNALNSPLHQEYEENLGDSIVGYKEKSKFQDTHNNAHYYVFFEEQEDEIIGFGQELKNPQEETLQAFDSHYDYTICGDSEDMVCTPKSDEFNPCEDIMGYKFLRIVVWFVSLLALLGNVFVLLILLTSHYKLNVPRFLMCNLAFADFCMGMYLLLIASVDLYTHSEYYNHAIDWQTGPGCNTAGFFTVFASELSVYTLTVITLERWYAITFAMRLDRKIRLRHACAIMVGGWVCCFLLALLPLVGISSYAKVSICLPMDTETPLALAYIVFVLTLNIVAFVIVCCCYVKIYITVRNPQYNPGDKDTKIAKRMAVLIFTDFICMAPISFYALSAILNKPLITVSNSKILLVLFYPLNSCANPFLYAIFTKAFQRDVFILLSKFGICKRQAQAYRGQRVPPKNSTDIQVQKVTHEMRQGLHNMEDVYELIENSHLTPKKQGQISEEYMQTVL
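TSHR-expressing cells were treated with compounds, then stimulated with TSH at EC80 (4nM final) for 2 hours at 37 deg C. Cellular cAMP was measured by HTRF competition between lysate cAMP and cAMP-d2 for a cryptate-labelled anti-cAMP antibody.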
BRCA1 expr act: increases BRCA1 expression | Potency, µM (doses to about 46.1 µM), inactives show at the highest dose activation, usual class: activators | MCF7-BRCA1-FFLuc reporter, luminescence, 48 h; response scale: scaled: vehicle 0%, 10 µM genistein 100% | 380,000 tested, 1.1% active; also: potency is read from the fitted curve at half-maximal effect; nearly all actives have a fitted effect of over 80% in size
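48 h compound treatment of MCF7-BRCA1-FFLuc cells (phenol-red free MEM, 37 °C), then 15 min with luciferase substrate and luminescence imaging.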
GLS inh: blocks human kidney-isoform glutaminase activity. Potency, µM (series often up to 45.5 µM), inactives show at the highest dose activity change, negative = inhibition, actives largely listed as inhibitors. GLS enzymatic activity, qHTS titration. O94925. 410,000 tested, 0.21% active; also: potency is read from the fitted curve at half-maximal effect; % is scaled to controls: 0 for no effect and ±100 for the full control effect
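hKGA; 45 mM KH2PO4 pH 8.2 + 0.02% Tween-20; cpd via pin tool; 1 mM Gln soln; GluOx/HRP/Amplex Red; RT 30 min; fluor. t0 & final.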
GLS hit conf: glutaminase (human) inhibition, hit confirmation; shares compounds with GLS inh; biochemical glutaminase enzyme inhibition assay; Potency, µM (doses to about 46.1 µM), without a hit: at the highest dose activity change, negative = inhibition, most hits filed as inhibitors; 35 tested, under 10 active; AID 624261; calls by dose curve
HRP GOx counter: inhibits HRP glutamate oxidase coupled readout, glutaminase counter-screen; shares compounds with GLS inh; HRP/glutamate oxidase coupled Amplex Red fluorescence counterscreen; activity change, negative = inhibition, % at 46.1 µM; 35 tested, under 10 active; AID 624262
HEK293 tox: HEK-293 cytotoxicity, glutaminase hit confirmation; 35 tested, under 10 active; activity change, negative = cytotoxicity, % at 46.1 µM; AID 624264; shares compounds with GLS inh; HEK-293 viability, CellTiter-Glo luminescence, 24 h
Starred values were filed as active, the others as inactive; ? = inconclusive; . = no result shown; [ ] = dose if it differs, or a comment. Unless noted, calls follow the shape of the dose curve; as a rule, active = well fitted curve in the direction sought with a large enough effect; inconclusive = small, poorly fitted or top-dose-only effect, or another doubt; inactive = no such curve, though single readings can be large; an effect the other way counts as inactive or inconclusive.

SMILES	TCR act	N370S GC mod	p53 reactivator	TSHR antagonist	BRCA1 expr act	GLS inh	GLS hit conf	HRP GOx counter	HEK293 tox
COc1ccc2oc(C(=O)OCC(=O)N(C)Cc3ccccc3)c(C)c2c1	6.6%	5.7%	-3.1%	-11.8	-6.1%	5.8%	.	.	.
Cc1nn(-c2ccc(N3CCCCC3)nn2)c(C)c1CCC(=O)Nc1ccc(F)cc1	2.3%	-6.4%	25.3%	-9.7	93.9%	-8.5%	.	.	.
CCN(CC)S(=O)(=O)c1ccc(NS(=O)(=O)c2cccc(C)c2)cc1	0.8%	-3.2%	-3.2%	-19.2	2.2%	?	11.3%	2.1	-9.3
Cc1ccc(OC(=O)COc2ccccc2)c(-n2nc3ccccc3n2)c1	-10.9%	4.9%	?	-5.9	?	-2.5%	.	.	.
COc1ccccc1NS(=O)(=O)c1cc(N)ccc1N1CCCC1	-63.5%	.	-8.1%	-12.3	-18.9%	?	0.9%	?	-2.6
Cc1ccc(S(=O)(=O)Nc2cc(Cl)c(O)c3ncccc23)cc1	.	-14.3%	7.7%	-8.1	-90.7%	7.08µM*	?	-6.3	?
COc1ccc(OC)c(S(=O)(=O)Nc2cccc3ccc(O)cc23)c1	-22.4%	.	.	.	-58.5%	6.31µM*	1.4%	?	5.7
CC(=O)c1cccc(NC(=O)COC(=O)c2ccccc2OCc2cccc(Br)c2)c1	.	.	.	.	12.7%	.	.	.	.
COc1ccc(NS(=O)(=O)c2cc(NC(=O)[C@H](C)NC(N)=O)ccc2N2CCCC2)cc1	1.2%	.	-3.5%	-2.6	-14.3%	15.8µM*	7.6%	?	5.0
CN1C(=O)c2cccc3c(S(=O)(=O)Nc4ccc(O)c(C(=O)O)c4)ccc1c23	8.0%	-4.2%	3.0%	-2.8	-2.7%	?	?	?	8.9
CN(C)c1ccc(/C=C/c2ccnc3cc(Cl)ccc23)cc1	.	.	.	.	-49.0%	.	.	.	.
CCOc1ccc(/C=N/NC(=O)c2ccoc2C)cc1OC	-0.6%	-5.0%	19.6%	-26.3	10µM*	2.7%	.	.	.
CCOc1cc(-c2noc(-c3cccnc3)n2)ccc1OC	6.6%	-2.9%	1.2%	-7.7	35.5%	-2.9%	.	.	.
CC(C)NC(=O)c1sc(=S)n2c1[nH]c(=O)c1ccc(C(=O)NCCc3ccc(Cl)cc3)cc12	-2.0%	-28.2%	0.5%	?	5.4%	?	.	.	.
CCOC(=O)CSc1nc2ccc(C)cc2cc1C#N	-0.5%	12.0%	?	-2.4	3.98µM*	1.1%	.	.	.
COc1ccccc1N(C)S(=O)(=O)c1ccc(C(=O)OCC(=O)N(C)c2ccccc2)cc1	-1.3%	3.6%	2.2%	-6.6	-1.3%	7.08µM*	4.5%	4.8	2.3
O=C(O)c1ccccc1NS(=O)(=O)c1cccc(NS(=O)(=O)c2cc(Br)ccc2Br)c1	-1.1%	.	1.2%	-11.2	3.4%	?	?	-4.5	-5.7
COc1cccc(C(=O)Nc2ccc(F)cc2F)c1	-4.0%[46.1 µM]	2.2%	?	2.0	?	8.7%	.	.	.
CC[C@H](C)[C@H](NC(=O)[C@H](Cc1cnc[nH]1)NC(=O)[C@@H](NC(=O)[C@H](CCCNC(=N)N)NC(=O)[C@H](CCCCN)NC(=O)[C@H](CCCNC(=N)N)NC(=O)[C@H](CCCCN)NC(=O)[C@@H](N)CC(N)=O)[C@@H](C)CC)C(=O)NCC(=O)N1CCC[C@H]1C(=O)NCC(=O)N[C@@H](CCCNC(=N)N)C(=O)N[C@@H](C)C(=O)N[C@@H](Cc1ccccc1)C(=O)N[C@@H](Cc1ccc(O)cc1)C(=O)N[C@H](C(=O)N[C@H](C(=O)N[C@@H](CCCCN)C(=O)N[C@@H](CC(N)=O)C(=O)N[C@H](C(=O)N[C@H](C(=O)NCC(=O)N[C@H](C(=O)N[C@H](C(=O)N[C@@H](CS)C(=O)O)[C@@H](C)CC)[C@@H](C)O)[C@@H](C)CC)[C@@H](C)CC)[C@@H](C)O)[C@@H](C)O	.	-7.7%	.	.	.	.	.	.	.
COc1cc(C(CCN2CCOCC2)c2c(OC)cc(OC)c3c2OC(=O)CC3c2ccc(N(C)C)cc2)cc(OC)c1OC (stereo not drawn)	-4.5%	?	-3.3%	6.2	11.2%	26.1%	.	.	.
